JMJD2A Tudor inh – qHTS Assay for Inhibitors of JMJD2A-Tudor Domain; AlphaScreen JMJD2A-Tudor / H3K4me3 peptide binding; AID 504339, 2011; Lysine-specific demethylase 4A (Homo sapiens), O75164; 390,000 tested, 4.4% active; Potency, µM (titrated, usually from 114 µM), usual class: inhibitors; note: nearly all actives have a fitted effect of over 50% in size
BAZ2B inh – qHTS Assay for Inhibitors of BAZ2B. AlphaScreen BAZ2B-H3K14Ac peptide displacement. Potency, µM (doses to about 114 µM), actives largely listed as inhibitors. Bromodomain adjacent to zinc finger domain protein 2B (Homo sapiens), Q9UIF8. 360,000 tested, 4.4% active. AID 504333, 2011; note: nearly all actives have a fitted effect of over 60% in size
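AlphaScreen displacement: compounds (up to 110uM) incubated 30 min at room temperature with a preformed 50 nM BAZ2B/50 nM biotinylated H3K14Ac peptide complex in PBS pH 7.4 with Tween-20. Donor and acceptor beads at 10 ug/mL final added, 20 min light-protected before reading.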
PLK1 PBD block – qHTS for Inhibitors of PLK1-PDB (polo-like kinase 1 - polo-box domain): Primary Screen. Serine/threonine-protein kinase PLK1 (Homo sapiens), P53350. Plk1 PBD binding of FITC phosphopeptide, fluorescence polarization. Potency, µM, usual class: inhibitors. 360,000 tested, 2.8% active. AID 720504, 2013; note: series mostly up to about 57 µM; nearly all actives have a fitted effect of over 65% in size
G9a block – qHTS Assay for Inhibitors of Histone Lysine Methyltransferase G9a; G9a H3K9 monomethylation, AlphaScreen, 2 h; Potency, µM (top dose mostly 102 µM), usual class: inhibitors; 350,000 tested, 8.8% active; AID 504332, 2011; note: nearly all actives have a fitted effect of over 75% in size
Target sequence (Q96KQ7 913-1193 limits assumed): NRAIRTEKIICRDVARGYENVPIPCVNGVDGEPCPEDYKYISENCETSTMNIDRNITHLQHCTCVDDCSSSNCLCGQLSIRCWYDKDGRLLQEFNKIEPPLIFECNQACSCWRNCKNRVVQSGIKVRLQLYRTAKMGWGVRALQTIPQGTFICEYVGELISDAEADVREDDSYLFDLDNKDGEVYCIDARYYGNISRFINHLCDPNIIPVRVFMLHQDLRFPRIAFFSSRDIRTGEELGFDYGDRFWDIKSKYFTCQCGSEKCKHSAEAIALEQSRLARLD
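Step 1: enzyme (final 20 nM) with compound, 15 min RT. Step 2: substrate peptide 500 nM and SAM 20 uM, 2 h RT. Step 3: anti-H3K9me1 antibody and AlphaScreen beads, 10 min, then plate read.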
Sfp PPTase inh – qHTS Assay for Inhibitors of Bacillus subtilis Sfp phosphopantetheinyl transferase (PPTase). 310,000 tested, 3.5% active. Biochemical Sfp PPTase activity, qHTS. Potency, µM, most hits filed as inhibitors;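 note: the enzyme is Sfp with the accession as filed and its product quenches rhodamine fluorescence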
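With Hepes-Na pH 7.6 buffer containing 10 mM MgCl2, Sfp (15 nM) modified BHQ-2-YbbR (12.5 uM) using rhodamine-CoA (5 uM). Two reads 30 minutes apart at 525/598 nm yielded each well's rate.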
HP1b binding inh – HTS for Inhibitors of HP1-beta Chromodomain Interactions with Methylated Histone Tails. AlphaScreen HP1-beta / biotin-H3K9me3 peptide binding. Potency, µM (top dose mostly 114 µM), most hits filed as inhibitors. 390,000 tested, 0.56% active. AID 540317, 2011; note: nearly all actives have a fitted effect of over 70% in size
Target sequence (P83916 whole entry, looked up): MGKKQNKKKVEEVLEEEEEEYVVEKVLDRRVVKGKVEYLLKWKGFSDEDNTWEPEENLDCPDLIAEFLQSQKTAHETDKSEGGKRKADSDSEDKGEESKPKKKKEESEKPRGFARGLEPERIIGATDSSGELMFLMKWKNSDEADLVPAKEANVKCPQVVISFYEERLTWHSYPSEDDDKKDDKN
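Compound inhibition of the preformed complex between 50 nM HP1-beta and 50 nM biotinylated H3K9me3 peptide was read by AlphaScreen. Buffer was PBS pH 7.4 with 0.01% Tween-20. Incubations ran 30 min at room temperature, with 10 ug/mL donor/acceptor beads.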
A number is an active result; - = inactive; ? = inconclusive; . = no result given; ! = repeats disagree; [ ] = remark or other dose. An excerpt weighted towards active compounds, which were near 12% of everything screened. Calls come from the whole dose curve; as a rule, active = well fitted curve in the direction sought with a large enough effect; inconclusive = small, poorly fitted or top-dose-only effect, or another doubt; inactive = no such curve, though single readings can be large; an effect the other way counts as inactive or inconclusive.

SMILES	JMJD2A Tudor inh	BAZ2B inh	PLK1 PBD block	G9a block	Sfp PPTase inh	HP1b binding inh
O=C(Nc1ccc(C(=O)N2CCN(c3ccccc3)CC2)cc1)C1=CSCCO1	?	-	?	-	-	-
CC(=O)N1CCCc2cc(S(=O)(=O)CCC(=O)N3CCN(c4cccc(C)c4)C(C)C3)ccc21 (stereo not given)	56.2µM	50.1µM	-	50.1µM	-	-
CC(C)CN1CCN(Cc2cccc3cccnc23)CC1CCO (stereo not given)	-	-	-	-	-	-
Cc1cccc(NC(=O)C2C3C=CC(O3)C2C(=O)O)c1C (stereo not given)	-	-	-	35µM	-	-
CCN(CC)C(=O)CSc1nnc(-c2ccccn2)n1-c1ccccc1OC	?	89µM	-	-	-	-
Cc1ccnc(N2CCN(c3cc(C)c(C#N)c4nc5ccccc5n34)CC2)c1	-	.	-	.	.	-
O=C(N/N=C/c1cc([N+](=O)[O-])ccc1O)c1ccc(COc2ccc3c(c2)CCC3)o1	?	44.7µM	?	.	-	?
COCCN(C(=S)Nc1ccc(OC)c(Cl)c1)C1CCN(C(C)C)CC1	-	-	13µM	?	40µM	-
Cc1ccc(OCc2nnc(SCc3nc4ccccc4[nH]3)n2Cc2ccco2)cc1	?	?	-	14µM	-	-
CCC(C(=O)NC1CCCCC1)n1nc(C)c2sc3ccccc3c2c1=O (stereo not given)	-	-	.	-	.	-
COCCn1c(SCc2ccc(F)cc2)nc2c1c(=O)[nH]c(=O)n2C	-	-	11µM	.	45µM	?
O=C(/C=C/c1cccs1)Nc1ccc(N2CCOCC2)c(S(=O)(=O)Nc2cc(Cl)ccc2Cl)c1	-	-	-	56µM	-	-
O=C(Cn1cc(SCc2ccc(F)cc2)c2ccccc21)N1CCCC1	-	-	.	-	.	-
CC(O)CCCCCCC/C=C/C=C/C(N)=O (stereo not given)	.	.	.	.	-	.
CCOC(=O)c1c(NC(=O)COc2ccccc2Br)sc2c1CCCCC2	-	-	.	10µM	.	-
CCc1c(C)[nH]c2ccc(OC)cc2c1=S	-[11.4 µM]	?	13µM	4.5µM	10µM	?
Cc1ccc(S(=O)(=O)N2CCOCC2)cc1N/N=C(\C#N)c1nc2ccccc2[nH]1	-	-	-	35.5µM	-	-
COCCn1cc(-c2csc(N)n2)c2ccccc21	?	?	30µM	.	-	-
Cc1cccc(-n2c(CNC(=O)c3ccccc3)nnc2SCC(=O)Nc2nccs2)c1	-	-	-	-	-	-
CC1(C)CC(=O)c2sc(NC(=O)CN3CCCCC3)nc2C1	?	.	-	14.1µM	-	-
Cc1ccc(Oc2nc(CN3CCOCC3)nc3sc4c(c23)CCC(C)C4)cc1 (stereo not given)	?	?	-	79.4µM	?	-
CCc1ccccc1NC(=O)CCS(=O)(=O)c1ccc(OC)cc1	89µM	?	?	14µM	-	?
C/C(=N\N(c1ccccc1)c1ccccc1)c1ccc(N)cc1	22µM	.	-	.	.	?
CN(C)c1ccc(C(=O)c2ccccc2)cc1	-	-	-	-	-	-
BrC(=C\c1ccccc1)/C=N/N1CCN(Cc2ccccc2)CC1	?	?	-	44.7µM	-	?
SMILES	JMJD2A Tudor inh	BAZ2B inh	PLK1 PBD block	G9a block	Sfp PPTase inh	HP1b binding inh
COCCn1c(SCC(=O)Nc2ccccc2OC)nc2ccccc21	-	-	-	-	-	-
C/C(=N/NC(=O)C(=O)N/N=C(/C)c1ccccc1)c1ccccc1	.	-	.	-	-	.
COc1ccc(OC)c(NC(=O)CSC2=C(C#N)C(c3ccco3)C3=C(CCCC3=O)N2)c1 (stereo not given)	?	-	-	-[12.7 µM]	-	-
O=C(NCCN1CCc2ccccc2C1)C1CCN(S(=O)(=O)N2CCCCC2)CC1	?	?	-	50µM	?	-
O=S(=O)(NCCN1CCOCC1)c1cc(Cl)c(Cl)cc1Cl	-	-	-	.	-	-
CCc1ccc(/C=C2/SC(N3CCOCC3)=NC2=O)cc1	-	-	?	.	-	-
CCCCCC[n+]1ccccc1/C=C/c1ccc(N(C)C)cc1	.	.	-	.	.	.
O=[N+]([O-])c1ccc(-c2n(-c3ccccn3)c3ccccc3[n+]2-c2ccccn2)cc1	?	?	-	50.1µM	-	-
CN(CC(=O)Nc1ccc([N+](=O)[O-])cc1Br)Cc1c(F)cccc1Cl	?	-	26.7µM	?	-	-
COc1ccccc1N1CCN(C(=O)c2c3c(nc4ccccc24)C(=O)N(C2CCCCC2)C3)CC1	-	-	.	-	.	-
O=c1c2ccccc2nc(N/N=C/c2ccc(O)cc2)n1O	-	-	?	?	35µM	-
CC(C)c1ccc(CNc2nnnn2C)cc1	-	?	-	-	-	-
COCCSc1ccccc1C(=O)NCc1ccco1	-	-	-	?	17.8µM	-
O=C1C(c2[nH]c3ccc(S(=O)(=O)O)cc3c2O)=Nc2ccc(S(=O)(=O)O)cc21	.	.	.	18µM	22µM	.
O=C1/C(=C/c2ccc(O)cc2)CCc2ccc([N+](=O)[O-])cc21	-	-	-	?	-	-
CCCN1C(=O)/C(=C\C=C2/Sc3ccccc3N2CC)SC1=S	.	?	.	?	-	.
CN1CCN(S(=O)(=O)c2cccc(C(=O)Nc3cc(Cl)ccc3N3CCOCC3)c2)CC1	-	-	-	16µM	.	-
c1ccc(C2=Nc3ccccc3SC2c2nc3ccccc3[nH]2)cc1 (stereo not given)	.	?	.	13µM	40µM	.
O=C(c1ccc(Cl)c(Cl)c1)N1CCC(=O)N([C@H](COCc2cccc(C(F)(F)F)c2)Cc2ccccc2)CC1	.	.	-	.	.	.
Cc1ccc(C(=O)NNC(=O)c2ccccc2)cc1S(=O)(=O)N1CCCCC1	-	-	-	-[12.7 µM]	.	-
COc1ccccc1NS(=O)(=O)c1cc(NC(=O)c2cccs2)ccc1N1CCCCC1	-	-	-	-	-	-
COc1ccc(OC)c(N2C(=O)c3cccnc3C2=O)c1	-	79µM	-	-	-	-
N[C@H](C(=O)O)c1ccc(C(=O)O)cc1	.	.	.	-	44.7µM!	.
Cn1c(=O)c2c(nc(CN3CCN(c4ccccc4)CC3)n2Cc2c(F)cccc2Cl)n(C)c1=O	?	?	-	-	-	-
Cc1nnc(NC(=O)c2ccccc2NC(=O)c2ccccc2)s1	-	-	-	50µM	-	-
Cc1ccc2c(c1)N(C(=O)CCC(=O)NCc1cccs1)CCO2	-	-	.	-	.	-
Cc1ccc(C)c(N2CCN(C(=O)c3cc4c(=O)n(Cc5ccco5)ccc4nc3C)CC2)c1	?	?	.	-	.	-
CC1(C)Cc2c(sc3[nH]c(=O)n(CC(=O)NCC4CCCO4)c(=O)c23)CO1 (stereo not given)	-	-	-	-	-	-
CN(c1ccc(C(=O)NCc2ccco2)cc1)S(C)(=O)=O	?	-	?	-[12.7 µM]	-	-

Screens: PubChem BioAssay, National Center for Advancing Translational Sciences (NCATS)
